Results taken from PubChem BioAssay (NCATS).
Results filed as inconclusive are left out. Unmarked numbers belong to inactive results. Calls of active or inactive are those of the source. Calls come from the whole dose curve; as a rule, active = well fitted cell-killing curve with a large enough effect; inconclusive = small, poorly fitted or top-dose-only effect, or effect the other way; inactive = no such curve, though single readings can be large or run the other way.

Legend:
[1] = Quantitative High-Throughput drug screen in 47 multiple myeloma cell lines against the NCATS MIPE library collection: KMS11_JCRBsus cell viability assay (AID 1919873); note: nearly all actives have a fitted effect of over 50% in size; note: potency is the fitted concentration of half-maximal effect
How it was run: (§1)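 ATP-based CellTiter-Glo luminescence after 48 h drug exposure (37 °C, 5% CO2) of 500 myeloma cells per well. DMSO-only wells set 100% viability, media-only wells 0%; MIPE 4.0 library added by pin tool.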

[2] = Quantitative High-Throughput drug screen in 47 multiple myeloma cell lines against the NCATS MIPE library collection: KMS28BM_JCRB cell viability assay (AID 1919874); note: nearly all actives have a fitted effect of over 35% in size
How it was run: as §1

## N#Cc1c(C2CCNCC2)cc(-c2c(O)cccc2OCC2CC2)nc1N
[1]
  Potency: 18.7 µM (active)

## O=C(O)c1ccc(Nc2ncc3c(n2)-c2ccc(Cl)cc2C(c2c(F)cccc2F)=NC3)cc1
[1]
  Potency: 0.132 µM (active)

## COc1ccnc2[nH]cc(C(=O)C(=O)N3CCN(C(=O)c4ccccc4)C[C@@H]3C)c12
[1]
  Potency: inactive

## COC(=O)[C@@H]1[C@H]2C[C@@H]3c4[nH]c5ccccc5c4CCN3C[C@@H]2CC[C@@H]1O
[1]
  Potency: inactive

## CCc1nc(-c2cccc(C)c2)c(-c2ccnc(NC(=O)c3ccccc3)c2)s1
[1]
  Potency: 20.9 µM (active)

## O=C(O)C[C@H](O)C[C@H](O)C=Cc1c(C2CC2)nc2ccccc2c1-c1ccc(F)cc1
[1]
  Potency: 7.43 µM (active)

## CN1CCc2c(c3ccccc3n2Cc2ccc(C(=O)NO)cc2)C1
[1]
  Potency: 20.9 µM (active)

## O=C1CSC(=O)N1C(CCc1ccncc1)COc1ccc(-c2cccc([N+](=O)[O-])c2)cc1 (configuration not stated)
[1]
  Potency: 11.8 µM (active)

## CCOC(=O)C1=C(C)NC(=S)NC1c1cccc(O)c1 (configuration not stated)
[1]
  Potency: 0.0166 µM (active)

## CC(C)(C)[C@H](NC(=O)c1ccc(N)c(Cl)c1)C(=O)N1CCC[C@@H]1C(=O)N[C@H](C#N)CC(=O)O
[1]
  viability (% of control): 102% [at 3.51 µM]

## Cc1cc(-c2nnc3n2CCCCC3)c(C)n1-c1ccccc1
[1]
  Potency: inactive

## CCOC(=O)C=C[C@H](C[C@@H]1CCNC1=O)NC(=O)[C@@H](CC(=O)[C@@H](NC(=O)c1cc(C)on1)C(C)C)Cc1ccc(F)cc1
[1]
  Potency: inactive

## Cc1ccc(-n2[nH]c(C)c(N=Nc3cccc(-c4cccc(C(=O)O)c4)c3O)c2=O)cc1C
[1]
  Potency: 23.5 µM (active)

## N#Cc1c(NC(=O)c2cccc3ccccc23)sc2c1CCCC2
[1]
  Potency: 0.148 µM (active)

## Oc1cc(-c2nc(-c3ccccc3)[nH]c2-c2ccncc2)ccc1Cl
[1]
  Potency: 14.8 µM (active)

## CC1(C)CC(O)CC(C)(C)N1[O]
[1]
  Potency: inactive

## C[C@H](CCC(=O)O)[C@H]1CC[C@H]2[C@@H]3[C@H](O)C[C@@H]4C[C@H](O)CC[C@]4(C)[C@@H]3CC[C@]12C
[1]
  Potency: inactive

## C=C(C)[C@@H]1CC[C@]2(C)CC[C@]3(C)[C@H](CC[C@@H]4[C@@]5(C)CC[C@H](O)C(C)(C)[C@H]5CC[C@]43C)[C@@H]12
[1]
  Potency: inactive

## N=c1ccn2c(n1)O[C@H]1[C@@H](O)[C@@H](CO)O[C@H]12
[1]
  Potency: 0.469 µM (active)

## CC[C@]12C=CCN3CC[C@@]4(c5cc([C@@]6(C(=O)OC)C[C@H]7C[C@@H](C(C)(F)F)CN(Cc8c6[nH]c6ccccc86)C7)c(OC)cc5N(C)[C@H]4[C@@](O)(C(=O)OC)[C@H]1OC(C)=O)[C@@H]32
[1]
  Potency: 0.0026 µM (active)

## Cn1cc(C=CC(=O)c2cccc(F)c2)cc1C=CC(=O)NO
[1]
  Potency: 14.8 µM (active)

## CCCCCCCCCCCCCCCC(=O)OC[C@@H](NC(=O)C(Cl)Cl)[C@H](O)c1ccc([N+](=O)[O-])cc1
[1]
  Potency: inactive

## C[C@]12C=CC(=O)N[C@@H]1CC[C@H]1[C@H]3CC[C@@H](C(=O)Nc4cc(C(F)(F)F)ccc4C(F)(F)F)[C@@]3(C)CC[C@@H]12
[1]
  Potency: inactive

## CC(C)(C)[N+]([O-])=Cc1ccc(S(=O)(=O)O)cc1S(=O)(=O)O
[1]
  Potency: inactive

## CCc1cc(C(C)=NOCc2ccc(C3CCCCC3)c(C(F)(F)F)c2)ccc1CN1CC(C(=O)O)C1
[1]
  Potency: inactive

## C[C@@H](Cc1cc2c(c(C(N)=O)c1)N(CCCO)CC2)NCCOc1ccccc1OCC(F)(F)F
[1]
  Potency: inactive

## COc1ccc(Nc2cc(-c3cnc(N)nc3)nc(N3CCOCC3)n2)cn1
[1]
  Potency: 0.469 µM (active)

## NC(=O)Nc1cc(-c2ccc(CN3CCOCC3)cc2)sc1C(N)=O
[1]
  Potency: 11.8 µM (active)

## Cc1ccc(O)c(C(CCN(C(C)C)C(C)C)c2ccccc2)c1 (configuration not stated)
[1]
  Potency: inactive

## O=C(NC1CC1)c1cccc(-c2ccc3c(NC(=O)C4CC4)n[nH]c3c2)c1
[1]
  Potency: 7.43 µM (active)

## COc1ccc2cc([S+]([O-])Cc3ncc(C)c(OC)c3C)nc2c1
[1]
  Potency: inactive

## CCCCCN=C(N)NN=Cc1c[nH]c2ccc(OC)cc12
[1]
  Potency: 2.64 µM (active)

## O=C(C=CC=Cc1ccc2c(c1)OCO2)N1CCCCC1
[1]
  Potency: inactive

## CC(Oc1ccc(O)cc1)(P(=O)(O)O)P(=O)(O)O
[1]
  Potency: inactive

## O=C1NC(=O)[C@@H](c2cn3c4c(cccc24)CCC3)[C@H]1c1c[nH]c2ccccc12
[1]
  Potency: 0.118 µM (active)

## CCN1CCN(C(=O)N[C@H](C(=O)N[C@@H]2C(=O)N3C(C(=O)O)=C(CSc4nnnn4C)CS[C@@H]23)c2ccc(O)cc2)C(=O)C1=O
[1]
  Potency: inactive
[2]
  Potency: inactive
